Here are results for 33 compounds from ChEMBL document CHEMBL3433997, “St. Jude Leishmania screening dataset” (2016).

Type in all cases: functional
Test [1] concerns the target Solute carrier family 2, facilitated glucose transporter member 1 (Homo sapiens) (UniProt P11166). Description: ST_JUDE_LEISH: Cytotoxicity at 2uM final concentration against transgenic Leishmania Mexicana promastigotes LmGLUT1 that are glucose transport deficient and complemented with the human glucose transporter GLUT1. Activity is measured by DNA content using SYBR green in vitro.

For test [2], the target named is Hexose transporter 1 (Plasmodium falciparum) (UniProt O97467). Description: ST_JUDE_LEISH: Cytotoxicity at 2uM final concentration against transgenic Leishmania Mexicana promastigotes LmPfHT that are glucose transport deficient and complemented with the Plasmodium falciparum hexose transporter. Activity is measured by DNA content using SYBR green in vitro.
The target in test [3] is Glucose transporter (Leishmania mexicana) (UniProt O61059). Description: ST_JUDE_LEISH: Cytotoxicity at 2uM final concentration against transgenic Leishmania Mexicana promastigotes LmGT2 that are glucose transport deficient and complemented with the L. Mexicana glucose transporter 2. Activity is measured by DNA content using SYBR green in vitro.

Sequence of Solute carrier family 2, facilitated glucose transporter member 1 (Homo sapiens) (P11166 whole entry): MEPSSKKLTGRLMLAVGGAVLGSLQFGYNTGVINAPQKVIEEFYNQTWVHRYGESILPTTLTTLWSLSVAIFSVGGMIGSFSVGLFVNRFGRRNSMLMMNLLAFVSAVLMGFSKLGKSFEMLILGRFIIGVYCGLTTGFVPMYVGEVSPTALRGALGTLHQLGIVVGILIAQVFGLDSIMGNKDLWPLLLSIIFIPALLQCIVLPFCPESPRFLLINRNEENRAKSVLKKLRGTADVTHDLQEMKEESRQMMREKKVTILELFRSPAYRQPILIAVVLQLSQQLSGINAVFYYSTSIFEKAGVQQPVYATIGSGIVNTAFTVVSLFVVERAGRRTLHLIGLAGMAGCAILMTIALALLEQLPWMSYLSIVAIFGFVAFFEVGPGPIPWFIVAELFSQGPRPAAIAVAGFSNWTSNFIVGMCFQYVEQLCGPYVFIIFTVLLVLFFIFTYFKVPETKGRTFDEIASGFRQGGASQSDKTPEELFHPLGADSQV

Consider `O=C(Nc1cccnc1)c1ccc(-c2cc3ccncc3cc2OC2CCNCC2)s1`, for which the inhibition in test [1] was 2.38%; in test [2] it was 2.54%; in test [3], 2.16%.
As to `CC(C)NCc1cccc(-c2ccc(NC(=O)c3ccc(C#N)cc3)cc2)c1`, the inhibition in test [1] amounted to 14.9%; in test [2], 12.1%; in test [3] it was 10%.
For `O=C(Nc1ccc(Cn2ncc(N3CCCNCC3)c(Cl)c2=O)cc1)Nc1ccc(OCc2ccccc2)cc1`, in that order: -0.85%, -0.65% and -1.2%.
For `Cc1cccc2nc(-c3ccc(-c4cccc(NC(=O)c5cncn5C)c4)cc3)[nH]c12`, in that order: 5.73%, 5.37% and 5.41%.
For `Cc1cc(NC(=O)Nc2cccc(Cl)c2Cl)c2ccccc2n1`, in that order: 6.15%, 6.44% and 2.66%.
In the case of `Cc1cc2nc(-c3ccc(/C=C/C(=O)NC4CCN(Cc5ccccc5)CC4)cc3)[nH]c2cc1C`, the figures for the inhibition in test [1], in test [2] and in test [3] were 0.58%, -0.75% and -2.3%, respectively.
For `CCCC(C)Nc1nc(C)cc(N[C@@H](CC(C)C)C(=O)NCCOc2ccccc2)n1` (some centres undefined), in that order: 21.4%, 17% and 16.7%.
For `CCNC(=O)CCc1cccc(Br)c1`, in that order: -1.73%, -1.52% and -1.62%.
For the compound `COc1ccc2nccc([C@@H](O)CN3CCC(NCc4nc5ccc(F)cc5[nH]4)CC3)c2c1`, the inhibition stood at 2.34% in test [1], 1.93% in test [2] and 2.2% in test [3].
For `CC(C)(CN)c1cc(-c2ccc(Cl)c(O)c2)c(-c2ccncc2)o1`, in that order: 0.01%, 3.22% and 1.62%.
For `CNC(=O)COc1cc(C)c(C2CCN(CCCCNC(=O)c3ccc(-c4ccc(C(F)(F)F)cc4)cc3)CC2)cc1C`, in that order: 2.41%, 2.32% and 1.85%.
For `CCC(=O)NC(c1ccco1)c1cc(Cl)c2cccnc2c1O` (centres undefined), in that order: 12.9%, 12.3% and 10.7%.
With `N#Cc1cccc(Nc2ncc3c(-c4cccc(NC(=O)Cc5cccc(Cl)c5)c4)c[nH]c3n2)c1`, the figures for the inhibition in test [1], in test [2] and in test [3] were 3.15%, 2.53% and 0.18%, respectively.
For `COc1ccccc1C1CCN(Cc2csc(NC(=O)c3ccc(-c4ccc(C(F)(F)F)cc4)cc3)n2)CC1`, in that order: 7.33%, 6.58% and 3.56%.
For `Cc1cccn2c(=O)c3cc(C(=O)NCc4cccnc4)c(=N)n(CCc4ccccc4)c3nc12`, in that order: 3.35%, 4.08% and 1.6%.
For `Nc1oc2c(CN3CCCCCC3)c(O)ccc2c(=O)c1-c1nc2ccccc2s1`, in that order: -1.92%, 6.76% and 2.85%.
Regarding `O=C(NCCCCN1CCC(c2ccc3c(c2OCCO)CCCC3)CC1)c1ccc(-c2ccc(C(F)(F)F)cc2)cc1`, the results for the inhibition in test [1], in test [2] and in test [3] were -0.75%, 0.12% and 5.23%, respectively.
For `CC(=O)Nc1cccc(C(=O)Nc2cccc(-c3ccc(-c4nc5cc(C(F)(F)F)ccc5[nH]4)s3)c2)c1`, in that order: 0.34%, 0.52% and 0.89%.
For `O=C(Nc1cc(Cl)c(Cl)cc1NC(=O)c1cccc(-c2ccccc2)c1O)c1cccc(-c2ccccc2)c1O`, in that order: 5.1%, 0.97% and 2.6%.
In the case of `CCOc1c(CNCCCNc2cc(=O)c3ccccc3[nH]2)cc(I)cc1C(C)(C)C`, the inhibition in test [1] was -0.21%; in test [2], 1.18%; in test [3], 0.27%.
For `CC(C)(CNCc1ccc(F)c(F)c1)c1nc(-c2ccnc(N)n2)c(-c2ccc(Cl)c(O)c2)[nH]1`, the figures for the inhibition in test [1], in test [2] and in test [3] were 3.92%, 1.07% and 2.56%, respectively.
Regarding `CN1CCCN(Cc2cccc(-c3cccc(NC(=O)c4cccc(Cl)c4)c3)c2)CC1`, the inhibition turned out to be 13.4% in test [1], 9.81% in test [2] and 9.71% in test [3].
For `CN(C)CCNC(=O)c1ccc2c(c1)n(C1CCN(S(=O)(=O)c3ccc(-c4ccccc4)cc3)CC1)c(=O)n2CC1CCCCC1`, in that order: -1.79%, -0.94% and -1.74%.
For `COC(=O)C1=C(C)NC2=C(C(=O)CC(c3ccc(OC)c(OC)c3)C2)C1c1cccc(O)c1` (centres undefined), in that order: 3.8%, 3.84% and 3.82%.
For `Cc1cc2c(cc1C(F)(F)F)N(C(=O)Nc1ccc(C(=O)NCCN3CCCC3)cc1)CC2`, in that order: 1.29%, 1.86% and -0.08%.
As to `CCn1c(SCc2ccc(F)cc2)nc2sc3c(c2c1=O)CCN(C)C3`, the inhibition in test [1] was -1.93%; in test [2], 1.32%; in test [3] it was 0.64%.
As for `CC(C)c1ccc(OCC(O)CN(CCN2CCOCC2)C(=O)Nc2ccc(Br)cc2)cc1` (centres undefined), the values for the inhibition in test [1], in test [2] and in test [3] were 7.44%, 5.63% and 9.58%, respectively.
As to `CN1CC[C@@H](Oc2cc(C(=O)NCc3ccc(Cl)c(Cl)c3)ccc2C(F)(F)F)C1`, the inhibition was -0.85% in test [1], -1.04% in test [2] and 0.48% in test [3].
For `COc1ccc(NC(=O)c2ccc(-c3nc(-c4cccc(C(F)(F)F)c4)cs3)cc2)cc1N1CCN(C)CC1`, in that order: 0.87%, 1.59% and 2.01%.
For `CCN(CC)CCOc1c(Cl)cc(Cl)cc1CNCCCNc1cc(=O)c2ccccc2[nH]1`, in that order: 0.34%, 1.03% and 4.06%.
For `CCn1c(Cc2ccccc2)nnc1SCC(=O)N1c2ccccc2Sc2ccccc21`, in that order: 4.01%, 3.52% and 2.39%.
With `CCCC(=O)Nc1ccc(OCCN(Cc2ccccc2OC(F)(F)F)c2ccc(C(F)(F)F)c(C#N)c2)cc1`, the inhibition in test [1] was found to be 3.46%; in test [2] it was 1.7%; in test [3] it was 2.31%.
For `CCCCCCCNC(=O)NCC1CCCN(CCCCCNC(=O)/C=C/c2ccc(Cl)c(Cl)c2)C1` (centres undefined), in that order: 1.71%, 4.27% and 2.15%.

In general, inhibition refers to the drop in the measured response relative to a control, in per cent.
